Unmarked numbers belong to inactive results. Inconclusive results are not listed. The source made the active and inactive calls. Unless noted, calls come from the whole dose curve; as a rule, active = well fitted curve in the direction sought with a large enough effect; inconclusive = small, poorly fitted or top-dose-only effect, or another doubt; inactive = no such curve, though single readings can be large; an effect the other way counts as inactive or inconclusive.

Data on seven compounds can be found in PubChem BioAssay (NCATS).

In test [1] the target is Lysosomal acid glucosylceramidase (Homo sapiens) (UniProt P04062). Nature of the test: Glucocerebrosidase-p2 (AID 348; in the data active = potency below about 10 µM; note: potency is the fitted concentration of half-maximal effect). As to conditions: purified GBA, blue fluorogenic substrate, 40 min. Put shortly:
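Normal human glucocerebrosidase (0.2 nM) with blue fluorogenic substrate (80 uM final) in citrate/phosphate pH 5.9 with 10mM sodium taurocholate, 0.01% tween-20; 40 min RT, NaOH/glycine stop; fluorescence Ex 365/Em 440; AC50 from a titration from 0.6 nM upwards.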

The target in test [2] is Glucocorticoid receptor (Homo sapiens) (UniProt P04150). Nature of the test: GR-GFP Redistribution (AID 450;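 active = compounds whose dose series gives a full or clear partial fitted curve of increased nuclear translocation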; note: potency is the fitted concentration of half-maximal effect). The following applies: U2OS GR-GFP nuclear translocation, laser cytometry, 2 h.
Sequence of Glucocorticoid receptor (Homo sapiens) (P04150 whole entry, looked up, the tested form may be a part): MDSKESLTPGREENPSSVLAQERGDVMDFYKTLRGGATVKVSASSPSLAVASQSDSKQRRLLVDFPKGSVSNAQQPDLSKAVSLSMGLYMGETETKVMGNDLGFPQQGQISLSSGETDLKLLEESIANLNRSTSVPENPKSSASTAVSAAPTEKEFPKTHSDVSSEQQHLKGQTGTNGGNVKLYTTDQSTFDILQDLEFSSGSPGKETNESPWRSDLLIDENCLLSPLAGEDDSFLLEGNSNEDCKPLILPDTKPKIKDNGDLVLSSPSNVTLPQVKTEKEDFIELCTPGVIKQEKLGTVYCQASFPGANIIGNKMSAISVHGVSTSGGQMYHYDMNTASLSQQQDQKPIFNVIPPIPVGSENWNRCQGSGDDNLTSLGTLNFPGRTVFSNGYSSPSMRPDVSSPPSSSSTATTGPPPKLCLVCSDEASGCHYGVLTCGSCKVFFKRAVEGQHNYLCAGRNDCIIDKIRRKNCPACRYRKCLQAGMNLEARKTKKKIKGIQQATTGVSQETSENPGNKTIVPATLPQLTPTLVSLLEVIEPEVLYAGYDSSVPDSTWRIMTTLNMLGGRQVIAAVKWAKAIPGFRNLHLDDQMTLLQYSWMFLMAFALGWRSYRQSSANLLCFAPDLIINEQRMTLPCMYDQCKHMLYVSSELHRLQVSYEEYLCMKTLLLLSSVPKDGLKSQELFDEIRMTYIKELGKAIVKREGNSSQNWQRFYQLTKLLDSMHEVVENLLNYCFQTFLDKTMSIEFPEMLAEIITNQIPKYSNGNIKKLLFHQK
Test [3] shares this target. In words: GR-EFC Redistribution (AID 451; calls by dose curve; note: potency is the fitted concentration of half-maximal effect). As to conditions: CHO-K1 GR-EFC translocation, beta-gal luminescence, 2 h. In a few lines: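 CHO-K1 cells expressing nuclear EA and GR-ED fragments of b-gal; compounds titrated up to 46 uM final, 2 h at 37 C. GR nuclear translocation read as complemented b-gal luminescence after 1 h RT detection.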
Test [4] has as its target Mitogen-activated protein kinase 10 (Mus musculus) (UniProt Q61831). Nature of the test: JNK3 AlphaScreen Assay (AID 530; active = well fitted curve in either direction with a large enough effect, not every such curve was filed as active;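 note: kinase came from lysate of stimulated human HepG2 cells; signal reports phosphorylation of biotinylated GST-cJun 1-79 at Ser73 with 10 µM ATP; % is set by controls: 0 for no effect and ±100 for the full control effect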). The following applies: JNK3 lysate, c-Jun phosphorylation; series mostly up to 57.1 µM. In a few lines: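 HepG2 lysate (IL-1b/TNFa pre-activated) + biotin-GST-cJun 1-79 + anti-pSer73 cJun; cpd titration, 15 min RT; ATP 10 uM start; Tris pH 7.6, MgCl2, DTT, vanadate; beads in EDTA buffer; AlphaScreen.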
For orientation: In Alpha technology, singlet oxygen from a donor bead excites a nearby acceptor bead.

Test [5] has as its target 3',5'-cyclic-AMP phosphodiesterase 4B (Homo sapiens) (UniProt Q07343). In words: qHTS Assay for Inhibitors of PDE-IV (AID 607; active = well fitted activation curve with a large enough effect in the main read-out, with a control signal flat, not every such curve was filed as active; note: % of control where 0% means no effect). The following applies: HEK293 ACTOne CNG channel cells, membrane potential fluorescence; series mostly up to 22.9 µM. In a few lines:
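The readout is membrane depolarisation from a cAMP-sensing CNG channel, detected with a potential dye at ex 535/em 590. Cells were HEK293-derived (endogenous PDE-IV) at 1000 cells/well, titrated up to 22.9 uM final.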
(In general: In qHTS, concentration-response curves come from the screen itself.)

A short description of test [6]: qHTS Assay for Identification of Small Molecule Agonists for Hypoxia Response Element Signaling Pathway (AID 914; active = well fitted activation curve with a large enough effect in the signal ratio, with a control signal flat, not every such curve was filed as active; the % refers to the signal ratio; note: potency is the fitted concentration of half-maximal effect; for activation: % of control where 0% means no effect). The following applies: ME-180 HRE-bla reporter, beta-lactamase ratio, CoCl2, 17 h; activation: hits give high values. In a few lines: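 Positive modulation of EC50 CoCl2-induced hypoxia response element signaling is measured in ME-180 cells with a beta-lactamase reporter. Compounds are titrated, incubation runs 17 hours, and %Activity derives from the blue/green ratio.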

Test [7] concerns the target Dual specificity protein kinase CLK4 (Homo sapiens) (UniProt Q9HAZ1). Nature of the test: qHTS Assay for Inhibitors of CDC-like Kinase 4 (Kinase-Glo Assay) (AID 1770). Note: % is set by controls: 0 for no effect and ±100 for the full control effect; nearly all actives have a fitted effect of over 65% in size. As to conditions: recombinant Clk4, Kinase-Glo ATP depletion luminescence; series mostly up to 66.7 µM. In a few lines: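 Readout: Kinase-Glo luminescence from ATP left after a 4.5 h room-temperature reaction of 25 nM Clk4 with 100 uM RS peptide and 1 uM ATP (final). Buffer: 25 mM Tris pH 7.5, 10 mM MgCl2.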

Test [8] has the same target. In words: qHTS Assay for Inhibitors of CDC-like Kinase 4 (ADP-Glo Assay) (AID 1771). Note: % is set by controls: 0 for no effect and ±100 for the full control effect; nearly all actives have a fitted effect of over 70% in size. The following applies: recombinant CLK4, ADP-Glo luminescence; series mostly up to 80 µM. In a few lines:
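In this ADP-Glo format, 1 uM ATP and 100 uM RS peptide served as substrates for 25 nM Clk4 in Mg2+/EGTA/DTT/Triton buffer; reactions ran 1 hr at room temperature before luminescent ADP quantification.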

For test [9] the target is unchanged. In words: qHTS Assay for Inhibitors of CDC-like Kinase 4 (ADP-FP Assay) (AID 1795).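 Note: recombinant human CLK4 phosphorylating RS repeat peptide at 1 µM ATP; % is set by controls: 0 for no effect and ±100 for the full control effect; nearly all actives have a fitted effect of over 60% in size.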 The following applies: Transcreener ADP fluorescence polarization; series mostly up to 50 µM. In a few lines: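 FP readout: Orange Transcreener ADP2 tracer (4 nM) plus ADP antibody, read after 30 min at room temperature. Kinase step: 6.25 nM Clk4, 100 uM RS peptide, 1 uM ATP, pH 7.5, 1 h.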

In test [10] the target is Ubiquitin carboxyl-terminal hydrolase 1 (Homo sapiens) (UniProt O94782). In words: Inhibitors of USP1/UAF1: Pilot qHTS (AID 504865).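 Note: rhodamine fluorescence freed from ubiquitin-rhodamine substrate followed over time; top concentration of the series differs between compounds; % is set by controls: 0 for no effect and ±100 for the full control effect; nearly all actives have a fitted effect of over 35% in size.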 As to conditions: purified USP1/UAF1, Ub-rhodamine cleavage fluorescence; series mostly up to 54.9 µM. Put shortly: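 1nM USP1/UAF1 + cpd, 15 min RT; start w/ Ub-Rho 150nM final; kinetic FL 480/540 nm, 6 reads q60 s. Buffer 50mM HEPES pH 7.8, 0.5mM EDTA, 1mM TCEP, 0.01% Tween-20, 0.1 mg/ml BSA.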
Sequence of Ubiquitin carboxyl-terminal hydrolase 1 (Homo sapiens) (O94782 whole entry, looked up): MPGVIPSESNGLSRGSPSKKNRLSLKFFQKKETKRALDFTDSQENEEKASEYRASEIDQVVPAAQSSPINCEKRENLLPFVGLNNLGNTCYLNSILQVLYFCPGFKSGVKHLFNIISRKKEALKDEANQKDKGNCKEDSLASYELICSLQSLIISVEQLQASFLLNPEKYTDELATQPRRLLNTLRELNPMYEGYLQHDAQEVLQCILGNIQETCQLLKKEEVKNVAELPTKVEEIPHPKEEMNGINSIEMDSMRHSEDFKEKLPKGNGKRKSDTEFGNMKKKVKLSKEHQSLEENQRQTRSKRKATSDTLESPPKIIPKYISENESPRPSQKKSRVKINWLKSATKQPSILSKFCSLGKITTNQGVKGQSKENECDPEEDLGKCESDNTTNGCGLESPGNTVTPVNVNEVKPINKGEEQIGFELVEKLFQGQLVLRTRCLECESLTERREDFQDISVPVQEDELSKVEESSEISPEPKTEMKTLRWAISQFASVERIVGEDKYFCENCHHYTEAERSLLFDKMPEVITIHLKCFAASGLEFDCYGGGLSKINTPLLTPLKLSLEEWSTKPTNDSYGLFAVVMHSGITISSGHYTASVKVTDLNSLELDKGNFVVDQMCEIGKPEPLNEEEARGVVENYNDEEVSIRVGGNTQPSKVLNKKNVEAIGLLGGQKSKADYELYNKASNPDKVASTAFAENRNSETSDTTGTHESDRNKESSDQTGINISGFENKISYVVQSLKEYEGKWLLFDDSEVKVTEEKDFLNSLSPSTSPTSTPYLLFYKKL

Test [11] is described as follows: Primary qHTS for small molecule stabilizers of the endoplasmic reticulum resident proteome: Secreted ER Calcium Modulated Protein (SERCaMP) assay (AID 1508630). Note: % is set by controls: 0 for no effect and ±100 for the full control effect. The following applies: SH-SY5Y GLuc-SERCaMP (Gaussia luciferase released on ER calcium loss) secretion, thapsigargin, luminescence; series mostly up to 38.4 µM. In a few lines: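 The SH-SY5Y reporter protocol was run at 3 concentrations up to 38.3 uM (primary) or 11 concentrations (follow-up): 16 h compound, 100 nM thapsigargin for 4 h, then extracellular luciferase luminescence.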

A short description of test [12]: NFAT Signaling Pathway (AID 444; active = well fitted curve in either direction with a large enough effect, not every such curve was filed as active;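 note: carbachol stimulus at about its EC50 of 1 µM final; % is set by controls: 0 for no effect and ±100 for the full control effect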). The following applies: Jurkat NFAT-bla M1, carbachol, beta-lactamase ratio, 5 h; at 7.69 µM (top of the series) unless noted. Put shortly: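 Jurkat cells with NFAT-driven β-lactamase reporter and co-expressed M1 receptor, stimulated with carbachol (final 1 uM, ~EC50), compound titration, 5 h at 37 °C. CCF4 loaded 1 h at RT; 460/530 nm ratio gave %activity and AC50.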

Test [13] in a line: Stat Signaling Pathway (AID 446; active = well fitted curve in either direction with a large enough effect, not every such curve was filed as active;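 note: ME-180 cervical cancer cells given 40 pM IL-6 alongside compound; SIE-controlled beta-lactamase reporter measured as 460/530 nm FRET emission ratio; % is set by controls: 0 for no effect and ±100 for the full control effect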). The following applies: ME-180 (cervical carcinoma) SIE beta-lactamase reporter, IL-6 stimulated, 5 h; at 7.69 µM (top of the series) unless noted. In a few lines:
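Emission at 460 and 530 nm (excitation 405 nm) reports SIE-controlled beta-lactamase in ME-180 cells. Cells received compound with 40 pM IL-6 for 5 hrs at 37 C; data scaled between 300 pM IL-6 and 125 nM JAK-inhibitor controls.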

For test [14], the target named is Cytochrome P450 3A4 (Homo sapiens) (UniProt P08684). In words: qHTS Assay for Activators of Cytochrome P450 3A4 (AID 885). Note: nearly all actives have a fitted effect of over 65% in size. The following applies: recombinant CYP3A4, Luciferin-PPXE luminescence, 60 min; series mostly up to 57.1 µM. In a few lines: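 Activators are scored by enhanced luminescence from CYP3A4 conversion of luciferin-PPXE (25uM, equal to KM) to luciferin, after 60 min at RT with an NADPH-regenerating system.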
Sequence of Cytochrome P450 3A4 (Homo sapiens) (P08684 whole entry, looked up): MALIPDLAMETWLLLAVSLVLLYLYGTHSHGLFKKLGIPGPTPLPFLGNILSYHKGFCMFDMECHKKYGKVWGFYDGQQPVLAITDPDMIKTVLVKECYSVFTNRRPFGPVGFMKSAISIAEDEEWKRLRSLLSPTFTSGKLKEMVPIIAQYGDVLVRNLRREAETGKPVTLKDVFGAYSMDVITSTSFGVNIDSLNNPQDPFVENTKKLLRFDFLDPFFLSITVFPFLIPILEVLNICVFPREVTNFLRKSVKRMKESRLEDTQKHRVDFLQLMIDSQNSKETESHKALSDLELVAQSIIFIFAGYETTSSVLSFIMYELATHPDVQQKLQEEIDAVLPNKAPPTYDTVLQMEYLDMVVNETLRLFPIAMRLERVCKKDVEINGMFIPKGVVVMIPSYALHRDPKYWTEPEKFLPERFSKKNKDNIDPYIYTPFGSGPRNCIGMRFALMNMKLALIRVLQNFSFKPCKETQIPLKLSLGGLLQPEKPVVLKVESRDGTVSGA

Test [15] addresses Cytochrome P450 1A2 (Homo sapiens) (UniProt P05177). Nature of the test: p450-cyp1a2 (AID 410; calls by dose curve; note: potency is the fitted concentration of half-maximal effect). The following applies: recombinant CYP1A2, luciferin-ME demethylation, luminescence; series mostly up to 57 µM. In a few lines:
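Read-out is luminescence from luciferin produced by CYP1A2 demethylation of Luciferin-ME (100uM, at Km). Detection reagent stopped the 60 min NADPH-dependent reaction; signals were normalized to 57 uM furafylline.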

Sequence of Lysosomal acid glucosylceramidase (Homo sapiens) (P04062 whole entry, looked up): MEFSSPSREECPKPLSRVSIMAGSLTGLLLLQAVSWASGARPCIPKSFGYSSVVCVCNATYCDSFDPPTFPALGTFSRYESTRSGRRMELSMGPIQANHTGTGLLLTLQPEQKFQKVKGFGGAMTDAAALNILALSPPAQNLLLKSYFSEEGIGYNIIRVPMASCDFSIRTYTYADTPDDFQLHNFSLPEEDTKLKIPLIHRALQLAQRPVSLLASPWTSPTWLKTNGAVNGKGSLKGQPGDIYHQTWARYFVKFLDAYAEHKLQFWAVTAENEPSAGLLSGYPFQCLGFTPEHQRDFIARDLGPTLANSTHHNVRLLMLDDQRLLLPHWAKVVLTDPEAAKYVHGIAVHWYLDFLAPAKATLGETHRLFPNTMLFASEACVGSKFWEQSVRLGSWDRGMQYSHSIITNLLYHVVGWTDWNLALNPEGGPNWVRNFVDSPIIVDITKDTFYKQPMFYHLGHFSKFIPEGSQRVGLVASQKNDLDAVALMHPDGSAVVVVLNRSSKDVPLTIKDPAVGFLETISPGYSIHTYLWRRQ
Sequence of Dual specificity protein kinase CLK4 (Homo sapiens) (Q9HAZ1 whole entry, looked up): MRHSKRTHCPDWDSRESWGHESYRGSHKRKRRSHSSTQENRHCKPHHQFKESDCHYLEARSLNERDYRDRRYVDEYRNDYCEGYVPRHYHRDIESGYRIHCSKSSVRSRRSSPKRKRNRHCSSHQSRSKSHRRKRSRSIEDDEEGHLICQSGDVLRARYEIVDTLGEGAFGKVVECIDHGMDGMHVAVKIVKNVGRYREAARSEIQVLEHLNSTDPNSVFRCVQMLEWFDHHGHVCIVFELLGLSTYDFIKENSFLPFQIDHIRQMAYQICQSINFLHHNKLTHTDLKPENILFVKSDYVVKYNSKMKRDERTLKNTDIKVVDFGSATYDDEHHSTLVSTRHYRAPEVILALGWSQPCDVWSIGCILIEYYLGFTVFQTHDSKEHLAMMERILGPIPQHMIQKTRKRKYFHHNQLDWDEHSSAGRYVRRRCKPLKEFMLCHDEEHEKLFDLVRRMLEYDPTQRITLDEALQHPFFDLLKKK
Sequence of 3',5'-cyclic-AMP phosphodiesterase 4B (Homo sapiens) (Q07343 whole entry, looked up): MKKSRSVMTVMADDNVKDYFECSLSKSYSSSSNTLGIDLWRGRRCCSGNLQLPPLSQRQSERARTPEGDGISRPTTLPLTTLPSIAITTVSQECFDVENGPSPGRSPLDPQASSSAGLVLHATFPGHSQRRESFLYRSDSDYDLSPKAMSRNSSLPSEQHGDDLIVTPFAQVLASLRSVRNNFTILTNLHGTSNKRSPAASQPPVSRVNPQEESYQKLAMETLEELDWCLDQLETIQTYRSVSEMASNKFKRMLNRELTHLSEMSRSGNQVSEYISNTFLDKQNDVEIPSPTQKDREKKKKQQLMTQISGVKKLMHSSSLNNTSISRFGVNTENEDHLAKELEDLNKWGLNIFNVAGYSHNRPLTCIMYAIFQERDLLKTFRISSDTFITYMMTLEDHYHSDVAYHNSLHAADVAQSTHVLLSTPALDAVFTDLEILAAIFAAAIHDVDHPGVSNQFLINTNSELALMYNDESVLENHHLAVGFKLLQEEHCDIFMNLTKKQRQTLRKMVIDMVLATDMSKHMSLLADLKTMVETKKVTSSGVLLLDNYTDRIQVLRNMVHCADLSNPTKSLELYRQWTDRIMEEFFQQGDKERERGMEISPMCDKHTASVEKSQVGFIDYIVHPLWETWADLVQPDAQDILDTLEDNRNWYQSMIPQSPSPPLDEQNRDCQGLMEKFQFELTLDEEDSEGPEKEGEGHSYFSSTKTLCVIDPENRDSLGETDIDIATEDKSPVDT
Sequence of Cytochrome P450 1A2 (Homo sapiens) (P05177 whole entry, looked up): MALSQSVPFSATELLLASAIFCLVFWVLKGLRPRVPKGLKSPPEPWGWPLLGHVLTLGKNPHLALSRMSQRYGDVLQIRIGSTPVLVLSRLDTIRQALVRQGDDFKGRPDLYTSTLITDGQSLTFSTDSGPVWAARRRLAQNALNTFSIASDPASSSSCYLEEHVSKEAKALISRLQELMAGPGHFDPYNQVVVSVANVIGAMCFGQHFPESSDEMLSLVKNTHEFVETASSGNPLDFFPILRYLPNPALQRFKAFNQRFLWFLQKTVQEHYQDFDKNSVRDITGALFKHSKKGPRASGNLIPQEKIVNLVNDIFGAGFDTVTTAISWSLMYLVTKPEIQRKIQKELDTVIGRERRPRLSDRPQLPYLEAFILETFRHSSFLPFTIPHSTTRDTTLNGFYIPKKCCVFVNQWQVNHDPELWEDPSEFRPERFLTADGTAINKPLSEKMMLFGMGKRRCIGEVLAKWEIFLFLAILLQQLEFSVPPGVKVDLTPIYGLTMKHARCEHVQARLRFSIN

Take `COc1cccc(Cn2c(=O)c(-c3ccc(Cl)cc3)nc3cnc(N4CCOCC4)nc32)c1`: the Potency in test [1] was over 11.4 µM; in [2] it was over 9.22 µM; in [3], over 46 µM; in test [6] it was 1.58 µM (active). Moreover, the Potency result in [4], in [5], in test [7], in test [8], in [9] and in test [10] was “inactive” throughout. Besides, the outcome in test [11] was inactive.

Regarding `COc1ccc(CNc2ccnc(-c3ccoc3)n2)c(OC)c1`, the Potency is over 11.4 µM in test [1], over 46 µM in test [2] and over 46 µM in [3]. In addition, the activity change, negative = inhibition in test [12] is 8.22%. The activity, negative = inhibition in test [13] is 10.4%. The Potency entry in [4], in [7], in test [8], in test [9] and in test [10] was “inactive” each time. Further, the activation in test [6] was 16.3%. In addition, the outcome in test [11] was inactive.

As to `N#CCCn1c(=O)c(-c2ccc(Cl)cc2)nc2cnc(N3CCNCC3)nc21`, the Potency in test [1] was over 11.4 µM; in test [2], over 9.22 µM; in test [3], over 46 µM. The Potency entry in [4], in test [5], in test [14], in test [7], in test [8] and in [9] was “inactive” throughout. Further, the Potency result in [10] is “inactive”. In addition, in [11], the result was inactive.

Consider `COc1ccc(-c2nc3cnc(OCc4ccccc4)nc3n(CCC#N)c2=O)cc1`, for which the values for the Potency in test [1], in test [2] and in test [3] were over 11.4 µM, over 9.22 µM and over 46 µM, respectively. The Potency entry in test [4], in test [5], in [14], in test [7], in test [8] and in test [9] was “inactive” each time. In addition, the Potency result in [10] is “inactive”. Besides, the outcome in [11] was inactive.

Turning to `N#CCCn1c(=O)c(-c2ccc(F)cc2)nc2cnc(N3CCNCC3)nc21`, the Potency is over 11.4 µM in test [1], over 9.22 µM in [2], over 46 µM in test [3] and 3.16 µM (active) in [6]. Moreover, the Potency result in test [4], in [5], in test [14], in test [7], in test [8] and in [9] was “inactive” throughout. Further, the Potency result in test [10] was “inactive”. Also, in test [11], the result was inactive.

On to `CN1CCN(c2ncc3nc(-c4cn(C)c5ccccc45)c(=O)n(Cc4cccs4)c3n2)CC1`, for which the Potency was over 11.4 µM in [1], over 9.22 µM in test [2], over 46 µM in [3] and 2.51 µM (active) in test [6]. Besides, the activity change, negative = inhibition in [12] was 3.65%. Further, the Potency result in [5], in test [7], in test [8], in test [9] and in [10] was “inactive” in each case. In addition, in [11], the outcome was inactive.

As for `CCNc1ncc2nc(-c3ccc(F)cc3)c(=O)n(-c3ccccc3)c2n1`, the Potency is over 11.4 µM in test [1]; 0.398 µM (active) in test [15]; over 9.22 µM in test [2]; over 46 µM in test [3]; 3.16 µM (active) in test [6]. The Potency entry in [4], in [7], in test [8], in test [9] and in test [10] was “inactive” in each case. The outcome in test [11] was inactive.
